Source: PubChem BioAssay (EPA / NIEHS)
Inconclusive results are not listed. Active and inactive are the calls of the source. How the source made its calls, unless noted: active means hit-call score of the fitted dose curve at least 0.9, where 1 is the maximum; inactive means score below 0.9.

Experiments:
[1] = ATG_NFI_CIS: Attagene CIS-FACTORIAL HepG2 Assay for human Nuclear Factor I (NFI) (AID 2282989); conditions: HepG2 cis-regulatory reporter, NFI response element transcription; actives raise or lower the signal
How it was run: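 Read-out: reporter mRNA via RT-PCR plus capillary electrophoresis with fluorescence detection. Transiently transfected HepG2 (endogenous TF activity on cis promoters), 24 h compound exposure; gain or loss of signal fitted against DMSO.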

[2] = molecular target: Myc proto-oncogene protein (Homo sapiens) (UniProt P01106); test: ATG_Myc_CIS: Attagene CIS-FACTORIAL HepG2 Assay for human Myelocytomatosis (Myc) Proto-Oncogene Transcription Factor (AID 2282990); conditions: HepG2, Attagene cis-reporter transcription factor activity; actives raise or lower the signal
How it was run: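 After 24 h chemical treatment of HepG2 cells carrying multiplexed cis-regulated reporter constructs, reporter transcripts quantified by RT-PCR and capillary electrophoresis of fluorescent fragments. Gain or loss fitted against DMSO baseline.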

[3] = ATG_NF_kB_CIS: Attagene CIS-FACTORIAL HepG2 Assay for human Nuclear Factor Kappa B (NF-kB) (AID 2282991); conditions: HepG2 Attagene cis-factorial NF-kB reporter mRNA; actives raise or lower the signal
How it was run: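 Measures mRNA induction of an NF-kB-responsive cis-element reporter in HepG2 cells transfected with multiple reporter units, sampled 24 h post-dosing; quantified by fluorescence after RT-PCR and capillary electrophoresis, fitted for activation or inhibition against DMSO.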

[4] = ATG_NRF2_ARE_CIS: Attagene CIS-FACTORIAL HepG2 Assay for human Nuclear Factor Erythroid 2 Related Factor 2 (NFR2) response to Antioxidant Response Elements (ARE) (AID 2282992); conditions: HepG2 Attagene ARE/NRF2 reporter, transcription factor activity; actives raise or lower the signal;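 on AC50: reporter mRNA level measured by RT-PCR and capillary electrophoresis fluorescence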
How it was run: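 Fluorescence intensity of reporter-specific cDNA fragments, separated by capillary electrophoresis, reflects mRNA induction in transfected HepG2 cells at 24 h. Activity is fitted bidirectionally, DMSO serving as baseline.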

[5] = ATG_Oct_MLP_CIS: Attagene CIS-FACTORIAL HepG2 Assay for human Octamer-Binding Transcription Factor (Oct) (AID 2282993); conditions: HepG2 Attagene cis-factorial Oct reporter, mRNA; actives raise or lower the signal
How it was run: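 Read-out: reporter mRNA via RT-PCR plus capillary electrophoresis of 6-FAM-labelled fragments. Transiently transfected HepG2, 24 h exposure, endogenous TF activity on cis elements. Gain or loss of signal fitted relative to DMSO.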

[6] = molecular target: Cellular tumor antigen p53 (Homo sapiens) (UniProt P04637); test: ATG_p53_CIS: Attagene CIS-FACTORIAL HepG2 Assay for human p53 Transcription Factor (AID 2282994); conditions: HepG2 p53 cis-element reporter, Attagene mRNA; actives raise or lower the signal
How it was run: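 Transiently transfected HepG2 (multiple cis reporter transcription units); exposure 24 h; reporter RNA via RT-PCR, 6-FAM extension, 2 h HpaI digest at 37 C, CE detection; DMSO baseline.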

[7] = molecular target: human Peroxisome Proliferator-activated Receptor delta (PPARd), PPARD (gene 5467) (UniProt Q03181); test: ATG_PPARd_TRANS: Attagene TRANS-FACTORIAL HepG2 Assay for human Peroxisome Proliferator-activated Receptor delta (PPARd) (AID 2283002; active means hit-call score of the fitted dose curve at least 0.9, where 1 is the maximum)
How it was run: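 Read-out is induced reporter mRNA, quantified by RT-PCR with fluorescent labelling and capillary electrophoresis after 24 h dosing. Cells are HepG2 transiently carrying multiple GAL4-UAS reporter units driven by exogenous NR-GAL4 chimeras; DMSO serves as baseline.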

[8] = molecular target: human Retinoic Acid Receptor beta (RARb), RARB (gene 5915) (UniProt P10826); test: ATG_RARb_TRANS: Attagene TRANS-FACTORIAL HepG2 Assay for human Retinoic Acid Receptor beta (AID 2283004; active means hit-call score of the fitted dose curve at least 0.9, where 1 is the maximum)
How it was run: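 Fluorescent capillary-electrophoresis detection of GAL4-UAS reporter mRNA defines the endpoint, with induction over DMSO-treated wells scored as activity. Transiently transfected human hepatoma HepG2 cells expressing exogenous NR–Gal4 proteins are exposed to test chemicals for 24 h.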

[9] = molecular target: Retinoic acid receptor alpha (Homo sapiens) (UniProt P10276); test: ATG_RARa_TRANS: Attagene TRANS-FACTORIAL HepG2 Assay for human Retinoic Acid Receptor alpha (RARa) (AID 2283005; active means hit-call score of the fitted dose curve at least 0.9, where 1 is the maximum)
How it was run: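 Reporter transcripts, measured by RT-PCR with fluorescent labeling and capillary electrophoresis after 24 h dosing, reflect activity of an exogenous human RARa–GAL4 fusion in transiently transfected HepG2. Fitted for increase relative to DMSO.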

[10] = molecular target: Peroxisome proliferator-activated receptor gamma (Homo sapiens) (UniProt P37231); test: ATG_PPARg_TRANS: Attagene TRANS-FACTORIAL HepG2 Assay for human Peroxisome Proliferator-activated Receptor-gamma (PPARg) (AID 2283007; active means hit-call score of the fitted dose curve at least 0.9, where 1 is the maximum)
How it was run: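 Gain-of-signal endpoint relative to DMSO, derived from reporter mRNA levels quantified by RT-PCR and capillary electrophoresis. Cells were HepG2 transiently expressing a chimeric NR-Gal4 construct with GAL4-UAS reporters, exposed to chemicals for 24 h.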

[11] = molecular target: Nuclear receptor subfamily 1 group I member 2 (Homo sapiens) (UniProt O75469); test: ATG_PXR_TRANS: Attagene TRANS-FACTORIAL HepG2 Assay for human Pregnane X Receptor (PXR) (AID 2283008; active means hit-call score of the fitted dose curve at least 0.9, where 1 is the maximum)
How it was run: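 Transient HepG2 transfectants carrying multiplexed reporter transcription units; PXR activity read through a Gal4 chimera. 24 h exposure. RT-PCR/CE fluorescence; upward curve fit referenced to DMSO.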

[12] = molecular target: human Retinoic Acid Receptor gamma (RARg), RARG (gene 5916) (UniProt P13631); test: ATG_RARg_TRANS: Attagene TRANS-FACTORIAL HepG2 Assay for human Retinoic Acid Receptor gamma (RARg) (AID 2283009; active means hit-call score of the fitted dose curve at least 0.9, where 1 is the maximum)
How it was run: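 Transactivation of exogenous RARg-Gal4 fusion measured as reporter transcript induction after 24 h in transfected HepG2 cells. RNA reverse-transcribed, amplified, fluorescently labeled and resolved by capillary electrophoresis; increase relative to DMSO.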

[13] = molecular target: human RAR-related Orphan Receptor beta (RORb), RORB (gene 6096) (UniProt Q92753); test: ATG_RORb_TRANS: Attagene TRANS-FACTORIAL HepG2 Assay for human RAR-related Orphan Receptor beta (RORb) (AID 2283010; active means hit-call score of the fitted dose curve at least 0.9, where 1 is the maximum)
How it was run: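 Read-out is reporter mRNA induction, quantified by RT-PCR with fluorescent capillary electrophoresis, 24 h post-dose in transiently transfected HepG2 expressing exogenous NR-Gal4 chimera. Activity fitted upward versus DMSO.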

[14] = molecular target: human Peroxisome Proliferator-activated Receptor alpha (PPARa), PPARA (gene 5465) (UniProt Q07869); test: ATG_PPARa_TRANS: Attagene TRANS-FACTORIAL HepG2 Assay for human Peroxisome Proliferator-activated Receptor alpha (PPARa) (AID 2283001; active means hit-call score of the fitted dose curve at least 0.9, where 1 is the maximum)
How it was run: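 Reporter transcripts quantified by RT-PCR plus capillary electrophoresis after 24 h treatment, fitted upward relative to DMSO. Cells: human HepG2 transiently carrying multiple GAL4-UAS reporter units driven by NR-Gal4 chimeras.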

[15] = BSK_3C_uPAR: BioMAP Diversity Plus: 3C Assay for Urokinase-type plasminogen activator receptor (uPAR) Biomarker Activity (AID 2282998); conditions: BioMAP 3C HUVEC, uPAR biomarker ELISA; actives raise or lower the signal
How it was run: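 HUVEC primary cells; 24 h post-dose; uPAR by ELISA; gain or loss of signal fitted bidirectionally vs DMSO baseline.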

[16] = BSK_3C_VCAM1: BioMAP Diversity Plus: 3C Assay for Vascular cell adhesion molecule 1 (VCAM1) Biomarker Activity (AID 2282999); conditions: BioMAP 3C HUVEC, VCAM1 ELISA, cytokine-stimulated; actives raise or lower the signal
How it was run: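 Activity fitted in both directions relative to DMSO, with ELISA measurement of the surface marker on primary HUVEC (3C) at 24 h post-treatment; parallel SRB staining (0.1% SRB, TCA-fixed, 560 nm) flagged overt cytotoxicity.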

[17] = BSK_4H_Eotaxin3: BioMAP Diversity Plus: 4H Assay for Eotaxin 3 Biomarker Activity (AID 2283000); conditions: primary human endothelial cells (HUVEC); actives raise or lower the signal;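 further: CCL26 protein level quantified by ELISA in parallel with SRB cytotoxicity check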
How it was run: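 ELISA quantitation of CCL26 (Eotaxin-3) protein from chemically dosed human vascular endothelial cells at 24 h; increases and decreases both scored relative to DMSO-treated baseline.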

[18] = read-out: Intercellular Adhesion Molecule 1 (ICAM1), ICAM1 (gene 3383); test: BSK_3C_ICAM1: BioMAP Diversity Plus: 3C Assay for Intercellular Adhesion Molecule 1 (ICAM1) Biomarker Activity (AID 2283003); conditions: primary human endothelial cells (HUVEC); actives raise or lower the signal
How it was run: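 ELISA readout of ICAM1 in human umbilical vein endothelial cells in the 3C system, taken 24 h post-dose. Gain or loss of signal versus DMSO was fitted in both directions, with SRB total-protein staining run in parallel.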

[19] = BSK_3C_Proliferation: Cell Proliferation Assessment in the BioMAP Diversity Plus: 3C Assay (AID 2283006); conditions: primary human endothelial cells (HUVEC)
How it was run: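 Proliferation as total protein: sulforhodamine B (0.1%) stain of TCA-fixed subconfluent human umbilical vein endothelial cells, absorbance 560 nm, 48 h after dosing. Activity fitted in both directions against DMSO baseline.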

Measured: AC50

Nuclear receptor subfamily 1 group I member 2 (Homo sapiens), sequence (O75469 whole entry, looked up, the tested form may be a part): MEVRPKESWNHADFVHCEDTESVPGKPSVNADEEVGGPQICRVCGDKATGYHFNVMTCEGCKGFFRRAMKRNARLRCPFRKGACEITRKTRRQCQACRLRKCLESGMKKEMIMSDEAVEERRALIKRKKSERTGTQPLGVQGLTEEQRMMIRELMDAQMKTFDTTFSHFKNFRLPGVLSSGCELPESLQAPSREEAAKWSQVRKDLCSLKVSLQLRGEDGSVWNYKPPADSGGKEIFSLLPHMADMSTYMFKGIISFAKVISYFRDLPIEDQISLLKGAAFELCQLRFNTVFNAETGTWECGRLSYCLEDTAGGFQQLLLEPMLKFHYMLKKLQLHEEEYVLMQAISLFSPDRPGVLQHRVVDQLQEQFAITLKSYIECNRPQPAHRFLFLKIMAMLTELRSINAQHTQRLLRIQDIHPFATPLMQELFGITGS
human Retinoic Acid Receptor gamma (RARg), RARG (gene 5916), sequence (P13631 whole entry, looked up, the tested form may be a part): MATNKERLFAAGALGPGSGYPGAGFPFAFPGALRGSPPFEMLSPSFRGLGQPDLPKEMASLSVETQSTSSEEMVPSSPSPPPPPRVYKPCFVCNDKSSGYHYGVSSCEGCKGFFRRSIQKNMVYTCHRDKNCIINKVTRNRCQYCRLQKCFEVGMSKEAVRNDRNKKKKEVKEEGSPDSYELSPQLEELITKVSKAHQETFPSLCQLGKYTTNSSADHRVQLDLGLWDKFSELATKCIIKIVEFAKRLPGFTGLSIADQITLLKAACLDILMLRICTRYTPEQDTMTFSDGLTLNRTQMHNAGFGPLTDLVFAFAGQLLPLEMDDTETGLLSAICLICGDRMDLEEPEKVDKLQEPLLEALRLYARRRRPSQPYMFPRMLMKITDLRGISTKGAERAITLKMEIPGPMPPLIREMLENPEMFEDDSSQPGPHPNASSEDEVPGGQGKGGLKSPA
Peroxisome proliferator-activated receptor gamma (Homo sapiens), sequence (P37231 whole entry, looked up, the tested form may be a part): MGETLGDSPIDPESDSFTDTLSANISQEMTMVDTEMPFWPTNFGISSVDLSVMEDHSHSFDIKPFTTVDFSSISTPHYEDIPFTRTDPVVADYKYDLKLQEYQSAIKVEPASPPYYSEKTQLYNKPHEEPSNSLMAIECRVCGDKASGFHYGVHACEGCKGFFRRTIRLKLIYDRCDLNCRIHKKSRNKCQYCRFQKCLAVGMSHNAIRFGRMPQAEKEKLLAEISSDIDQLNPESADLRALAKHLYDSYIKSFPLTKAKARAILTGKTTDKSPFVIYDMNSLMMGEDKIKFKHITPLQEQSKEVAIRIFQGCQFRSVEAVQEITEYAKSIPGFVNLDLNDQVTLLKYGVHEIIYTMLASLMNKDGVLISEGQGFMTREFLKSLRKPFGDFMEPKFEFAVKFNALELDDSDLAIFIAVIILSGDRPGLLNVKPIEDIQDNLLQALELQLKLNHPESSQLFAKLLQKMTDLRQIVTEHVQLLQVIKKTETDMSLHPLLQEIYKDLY
human Peroxisome Proliferator-activated Receptor delta (PPARd), PPARD (gene 5467), sequence (Q03181 whole entry, looked up, the tested form may be a part): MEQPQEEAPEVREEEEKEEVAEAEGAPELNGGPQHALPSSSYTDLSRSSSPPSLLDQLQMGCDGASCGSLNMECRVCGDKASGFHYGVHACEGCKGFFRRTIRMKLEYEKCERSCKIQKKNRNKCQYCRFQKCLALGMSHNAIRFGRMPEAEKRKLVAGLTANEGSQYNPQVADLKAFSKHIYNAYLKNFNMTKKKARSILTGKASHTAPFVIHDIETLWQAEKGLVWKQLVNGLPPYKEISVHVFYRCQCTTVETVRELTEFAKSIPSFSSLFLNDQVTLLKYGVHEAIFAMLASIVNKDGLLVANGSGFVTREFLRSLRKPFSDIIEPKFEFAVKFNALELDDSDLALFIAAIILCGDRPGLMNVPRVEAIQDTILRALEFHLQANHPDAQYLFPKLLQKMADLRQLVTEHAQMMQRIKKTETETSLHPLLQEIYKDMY
human Retinoic Acid Receptor beta (RARb), RARB (gene 5915), sequence (P10826 whole entry, looked up, the tested form may be a part): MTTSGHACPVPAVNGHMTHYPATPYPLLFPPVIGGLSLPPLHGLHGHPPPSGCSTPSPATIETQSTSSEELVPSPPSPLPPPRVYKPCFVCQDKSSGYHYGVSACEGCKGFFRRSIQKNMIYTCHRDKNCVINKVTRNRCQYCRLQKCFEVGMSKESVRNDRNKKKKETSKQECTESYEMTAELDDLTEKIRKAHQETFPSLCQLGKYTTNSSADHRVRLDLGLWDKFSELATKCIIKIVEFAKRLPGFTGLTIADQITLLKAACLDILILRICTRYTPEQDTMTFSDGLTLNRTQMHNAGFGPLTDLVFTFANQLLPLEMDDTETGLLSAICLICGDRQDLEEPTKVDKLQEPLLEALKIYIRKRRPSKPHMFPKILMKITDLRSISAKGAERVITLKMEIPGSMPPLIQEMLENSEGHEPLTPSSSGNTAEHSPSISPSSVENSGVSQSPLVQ
human RAR-related Orphan Receptor beta (RORb), RORB (gene 6096), sequence (Q92753 whole entry, looked up, the tested form may be a part): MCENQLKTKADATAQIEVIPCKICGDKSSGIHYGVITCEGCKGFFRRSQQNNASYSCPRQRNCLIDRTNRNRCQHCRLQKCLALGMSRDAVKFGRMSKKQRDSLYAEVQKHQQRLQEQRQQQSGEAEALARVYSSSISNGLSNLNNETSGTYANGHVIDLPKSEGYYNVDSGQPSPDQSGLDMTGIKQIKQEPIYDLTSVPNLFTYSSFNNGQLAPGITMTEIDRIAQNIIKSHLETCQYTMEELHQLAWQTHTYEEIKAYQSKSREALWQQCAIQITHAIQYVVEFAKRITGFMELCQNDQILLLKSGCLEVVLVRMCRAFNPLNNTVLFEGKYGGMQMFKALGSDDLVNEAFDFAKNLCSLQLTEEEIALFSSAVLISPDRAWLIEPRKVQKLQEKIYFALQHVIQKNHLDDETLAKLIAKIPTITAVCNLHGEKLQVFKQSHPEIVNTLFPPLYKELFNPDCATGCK
Retinoic acid receptor alpha (Homo sapiens), sequence (P10276 whole entry, looked up, the tested form may be a part): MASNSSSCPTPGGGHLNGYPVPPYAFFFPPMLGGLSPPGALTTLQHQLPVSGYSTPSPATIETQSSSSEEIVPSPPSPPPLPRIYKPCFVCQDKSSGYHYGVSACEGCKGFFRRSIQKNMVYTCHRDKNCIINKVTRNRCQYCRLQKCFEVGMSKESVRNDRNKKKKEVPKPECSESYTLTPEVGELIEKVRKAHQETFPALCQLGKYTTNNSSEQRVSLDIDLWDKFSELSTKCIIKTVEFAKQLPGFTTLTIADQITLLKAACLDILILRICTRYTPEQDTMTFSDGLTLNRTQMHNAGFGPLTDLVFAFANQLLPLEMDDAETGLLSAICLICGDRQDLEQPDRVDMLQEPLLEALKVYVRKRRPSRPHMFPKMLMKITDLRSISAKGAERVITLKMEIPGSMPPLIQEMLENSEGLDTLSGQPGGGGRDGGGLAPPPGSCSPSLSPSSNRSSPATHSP
Cellular tumor antigen p53 (Homo sapiens), sequence (P04637 whole entry, looked up): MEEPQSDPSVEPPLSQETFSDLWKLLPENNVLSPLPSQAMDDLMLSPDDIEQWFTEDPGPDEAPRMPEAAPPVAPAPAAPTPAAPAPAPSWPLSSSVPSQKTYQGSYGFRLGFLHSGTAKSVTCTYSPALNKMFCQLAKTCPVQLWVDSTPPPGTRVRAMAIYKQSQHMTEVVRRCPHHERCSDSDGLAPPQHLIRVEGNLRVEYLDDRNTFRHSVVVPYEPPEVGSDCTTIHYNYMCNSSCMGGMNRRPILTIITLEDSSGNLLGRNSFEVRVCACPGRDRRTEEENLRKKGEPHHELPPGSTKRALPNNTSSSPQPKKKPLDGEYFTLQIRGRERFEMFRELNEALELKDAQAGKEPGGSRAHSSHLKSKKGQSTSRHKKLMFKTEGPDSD
Myc proto-oncogene protein (Homo sapiens), sequence (P01106 whole entry, looked up, the tested form may be a part): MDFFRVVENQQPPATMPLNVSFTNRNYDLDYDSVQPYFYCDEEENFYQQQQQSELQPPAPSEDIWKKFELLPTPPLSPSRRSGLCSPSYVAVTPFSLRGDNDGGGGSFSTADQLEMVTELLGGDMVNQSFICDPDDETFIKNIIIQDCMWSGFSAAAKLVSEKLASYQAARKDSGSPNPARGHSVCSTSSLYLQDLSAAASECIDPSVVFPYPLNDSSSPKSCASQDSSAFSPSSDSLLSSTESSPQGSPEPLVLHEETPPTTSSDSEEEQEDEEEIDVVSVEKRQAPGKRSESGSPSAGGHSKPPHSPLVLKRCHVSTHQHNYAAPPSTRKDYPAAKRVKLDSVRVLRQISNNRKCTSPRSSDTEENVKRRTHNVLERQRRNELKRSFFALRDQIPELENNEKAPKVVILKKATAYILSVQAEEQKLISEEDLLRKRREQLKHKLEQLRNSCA
human Peroxisome Proliferator-activated Receptor alpha (PPARa), PPARA (gene 5465), sequence (Q07869 whole entry, looked up, the tested form may be a part): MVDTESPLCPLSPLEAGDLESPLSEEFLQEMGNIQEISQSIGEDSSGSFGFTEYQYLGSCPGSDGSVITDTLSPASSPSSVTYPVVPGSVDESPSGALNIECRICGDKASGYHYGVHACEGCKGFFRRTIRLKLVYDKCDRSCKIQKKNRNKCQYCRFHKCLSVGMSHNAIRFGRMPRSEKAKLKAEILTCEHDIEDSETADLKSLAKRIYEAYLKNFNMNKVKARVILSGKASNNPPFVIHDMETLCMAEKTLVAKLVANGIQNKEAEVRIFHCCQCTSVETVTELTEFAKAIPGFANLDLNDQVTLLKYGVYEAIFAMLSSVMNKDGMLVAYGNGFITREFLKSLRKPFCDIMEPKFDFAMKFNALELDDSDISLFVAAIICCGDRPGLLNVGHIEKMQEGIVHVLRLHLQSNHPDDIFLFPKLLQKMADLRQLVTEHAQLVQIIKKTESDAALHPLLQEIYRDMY

Cc1ccc2ccccc2n1
not listed: [14] | [15] | [16] | [17] | [18] | [19]
inactive: all other assays above

CC1CC(OC(=O)c2ccccc2O)CC(C)(C)C1 (stereo not given)
not listed: [10] | [13] | [14] | [15] | [16] | [17] | [18] | [19]
inactive: all other assays above

CN(C)C(=N)N=C(N)N
inactive: [1] | [2] | [3] | [4] | [5] | [6] | [7] | [11] | [12]

O=[N+]([O-])c1ccc(Nc2ccc(Nc3ccccc3)c(S(=O)(=O)O)c2)c([N+](=O)[O-])c1
inactive: [1] | [2] | [3] | [5] | [7]
active: [4] 171 µM | [6] 178 µM | [10] 17.9 µM | [11] 22.9 µM

CCCCNC(=O)NS(=O)(=O)c1ccc(N)cc1
inactive: [1] | [2] | [3] | [4] | [5] | [6] | [9] | [12]

CC1(CO)CN(c2ccccc2)NC1=O (stereo not given)
inactive: [1] | [2] | [3] | [4] | [5] | [6] | [7] | [8] | [10] | [11]

CCCC(=O)C(C)=O
inactive: [1] | [2] | [3] | [4] | [5] | [6] | [14] | [11]

C=C(C)C(=O)OCCOC(=O)CC(C)=O
inactive: [1] | [2] | [3] | [4] | [5] | [6] | [14] | [11] | [13]

CC(C)OP(=O)(CP(=O)(OC(C)C)OC(C)C)OC(C)C
active: [11] 3.27 µM
inactive: [1] | [2] | [3] | [4] | [5] | [6] | [7] | [10]

CC(=O)c1c(C)cc(C(C)(C)C)cc1C
not listed: [13] | [14] | [15] | [16] | [17] | [18] | [19]
inactive: all other assays above

CSc1nc(NC2CC2)nc(NC(C)(C)C)n1
inactive: [1] | [2] | [3] | [5] | [6] | [7]
active: [4] 12.1 µM | [10] 31.9 µM | [11] 1.05 µM

CC(C)Oc1ccccc1O
active: [11] 27.4 µM
not listed: [5] | [7] | [8] | [9] | [12] | [14]
inactive: all other assays above
